Experimental findings from paper PMC12431657, “Discovery and mechanistic insights of dibenzoylmethane as a broad spectrum inhibitor of coronavirus” (PLOS Pathogens, 2025) are described below.

This assay has as its system HCoV-229E. On the set-up: species or system Huh-7; HTS, protection from HCoV-229E induced cell death, luminescent cell viability (CellCounting-Lite 2.0), inhibition rate. Particulars: 24 h post infection, 1 h compound pre-incubation, 10 µM, inhibitor.

Structures are written as SMILES. Counter-ions that a name gives are not always drawn. Like-named read-outs stand apart in the source and are kept apart here. The whole screen tested about 3,300 compounds, of which about 95 (3%) showed an effect of 50% or more. Shown is part of a subset that was picked to be rich in strong results.

Regarding `C[C@H]1CC[C@@]2(OC1)O[C@H]1C[C@H]3[C@@H]4CC=C5C[C@@H](O[C@@H]6O[C@H](CO)[C@@H](O)[C@H](O[C@@H]7OC[C@@H](O)[C@H](O)[C@H]7O)[C@H]6O[C@@H]6O[C@@H](C)[C@H](O)[C@@H](O)[C@H]6O)CC[C@]5(C)[C@H]4CC[C@]3(C)[C@H]1[C@@H]2C` [Liriope muscari baily saponins C], the “229E Inhibition rate” value is recorded as 31%.

As for `COc1cc([C@@H]2c3cc4c(cc3[C@@H]3OC[C@H]2[C@@H]3CO)OCO4)cc(OC)c1OC` [Neoanhydropodophyllol], the “229E Inhibition rate” value is given as 9.1%.

Take `COc1ccc2cc3[n+](cc2c1OC)CCc1cc2c(cc1-3)OCO2` [Berberine (chloride hydrate)]: where the note is “229E Inhibition rate, 24 h”, the “229E Inhibition rate” value stood at 34%.

For `C=C1C(=O)O[C@@H]2/C=C(\C)[C@@H](OC(C)=O)C/C=C(\COC(C)=O)C[C@@H](OC(=O)/C(C)=C/CO)[C@@H]12` [Eupalinolide A], the “229E Inhibition rate” value (229E Inhibition rate, 24 h) is 35.1%.

As for `CC/C=C/CC1C(=O)CCC1CC(=O)OC` (centres unmarked) [Methyl 2-(3-oxo-2-(pent-2-en-1-yl)cyclopentyl)acetate], the “229E Inhibition rate” value came to 22%.

Regarding `CC1(C)Oc2cc3oc(-c4cc(O)cc(O[C@@H]5OC[C@@H](O)[C@H](O)[C@H]5O)c4)cc3cc2CC1O` (some centres unmarked) [Mulberroside C], the “229E Inhibition rate” value worked out at 0%.

For `COc1ccc(CC(=O)O)cc1` [2-(4-Methoxyphenyl)acetic acid], the “229E Inhibition rate” value came out at 0%.

Turning to `C[C@@H](O)C(=O)O` [D-(-)-Lactic acid (sodium)], the “229E Inhibition rate” value is 8.1%.

As for `CC(=O)OC/C1=C\[C@H]2[C@@H](OC(=O)/C=C/c3ccccc3)[C@@H](C)C[C@]2(OC(C)=O)C(=O)/C(C)=C/[C@@H]2[C@H](CC1)C2(C)C` [Euphorbia factor L7a], the “229E Inhibition rate” value amounted to 90.9%.

For the compound `CCCCCCCCCCCCCCCCC(=O)OC` [Methyl heptadecanoate], the “229E Inhibition rate” value is on record as 20.9%.

Turning to `CC(=O)OC/C1=C/C[C@H]2[C@@H](/C=C(\C)C(=O)[C@@]3(OC(C)=O)C[C@H](C)[C@H](OC(=O)c4ccccc4)[C@@H]3[C@H]1OC(C)=O)C2(C)C` [Euphorbia factor L7b], the “229E Inhibition rate” value came out at 41.1%.

`CCCCCC1C(=O)CCC1CC(=O)OC` (centres unmarked) [Methyl dihydrojasmonate]: the “229E Inhibition rate” value came out at 54.7%.

`CCOC(=O)/C=C/c1ccccc1` [Ethyl cinnamate]: the “229E Inhibition rate” value was found to be 4%.

In the case of `C[C@H](O)C(=O)O` [L-Lactic acid], the “229E Inhibition rate” value is reported as 58.1%.

On to `C=C1[C@@H](O)[C@]2(O)OC[C@]34[C@H]2[C@@]2(C)[C@H](O)C(=O)C=C(C)[C@@H]2C[C@H]3OC(=O)[C@H](O)[C@@]14O` [Eurycomanone], for which the “229E Inhibition rate” value came to 53.4%.

For `O=C(/C=C/c1ccc(O)c(O)c1/C=C/c1ccc(O)c(O)c1)O[C@H](Cc1ccc(O)c(O)c1)C(=O)O` [Salvianolic acid A], the “229E Inhibition rate” value stood at 17.8%.

As to `CC1=CC(=O)[C@@H]2C[C@H]1C2(C)C` [Verbenone], the “229E Inhibition rate” value stood at 0%.

Take `COc1cc(/C=C/C(=O)NCC(O)c2ccc(O)cc2)ccc1O` (centres unmarked) [N-Feruloyloctopamine]: the “229E Inhibition rate” value amounted to 7.9%.

Consider `COc1ccc2c3c1O[C@H]1C[C@@H](O)CC[C@]31CCN(C)C2` [Lycoramine], for which the “229E Inhibition rate” value was 33.8%.

`Cc1cc(O)cc2c1O[C@](C)(CCC[C@H](C)CCC[C@H](C)CCCC(C)C)CC2` [Delta-Tocopherol]: the “229E Inhibition rate” value was 8.2%.

For `CC(C)C(O)C(=O)O` (centres unmarked) [2-Hydroxy-3-methylbutanoic acid], the “229E Inhibition rate” value is on record as 20.4%.

For the compound `COc1cc(CNC(=O)CCCCCCCC(C)C)ccc1O` [Homodihydrocapsaicin I], the “229E Inhibition rate” value is on record as 33%.

Take `CC(C)(O)[C@@H]1CC[C@](C)([C@H]2[C@@H](O)C[C@@]3(C)[C@@H]4C[C@H](O)[C@H]5C(C)(C)[C@@H](O[C@@H]6OC[C@@H](O)[C@H](O)[C@H]6O[C@@H]6O[C@H](CO)[C@@H](O)[C@H](O)[C@H]6O)CC[C@@]56C[C@@]46CC[C@]23C)O1` [Astragaloside III]: the “229E Inhibition rate” value is 10.8%.

As for `CO[C@H]([C@H](C)[C@H]1O[C@@]2(CC[C@@](C)([C@H]3CC[C@@](C)([C@@H]4O[C@@H]([C@H]5O[C@@](O)(CO)[C@H](C)C[C@@H]5C)C[C@@H]4C)O3)O2)C[C@H](O)[C@H]1C)[C@H](C)C(=O)O` [Monensin B], the “229E Inhibition rate” value was found to be 55.3%.

For `CC[C@@]1([C@H]2O[C@H]([C@H]3O[C@@](O)(CO)[C@H](C)C[C@@H]3C)C[C@H]2C)CC[C@H]([C@@]2(C)CC[C@]3(C[C@H](O)[C@@H](C)[C@@H]([C@H](C)[C@H](OC)[C@@H](C)C(=O)O)O3)O2)O1` [Monensin sodium salt], the “229E Inhibition rate” value is listed as 24.5%.

On to `CO[C@@H]1[C@@H](OC)[C@H](C)[C@@](O)(CC(=O)O)O[C@H]1[C@H](C)[C@H]1O[C@@]2(CC[C@@](C)([C@H]3CC[C@@](C)([C@@H]4O[C@@H]([C@H]5O[C@](C)(O)[C@H](C)C[C@@H]5C)C[C@@H]4O[C@@H]4C[C@H](OC)[C@@H](OC)[C@H](C)O4)O3)O2)C[C@H](O)[C@H]1C` [Maduramicin (ammonium)], for which the “229E Inhibition rate” value is 3.4%.

On to `COc1ccc(/C=C/c2cc(OC)cc(=O)o2)cc1` [Yangonin], for which the “229E Inhibition rate” value worked out at 44%.

For the compound `C[C@]12CC[C@@H]3c4ccc(O)cc4CC[C@H]3[C@@H]1CC[C@H]2O` [Alpha-Estradiol], the “229E Inhibition rate” value turned out to be 18.2%.

For the compound `O=C(/C=C/c1ccc(O)c(O)c1)O[C@@H]1CC(C(=O)O)=C[C@@H](O)[C@H]1O` [5-O-Caffeoylshikimic acid], the “229E Inhibition rate” value was 12%.

As to `O=C1/C(=C/c2ccc(O)c(O)c2)COc2cc(O)ccc21` [Sappanone A], the “229E Inhibition rate” value was determined as 15.6%.

Consider `CC1(C)CCC[C@]2(C)[C@H]3CCO[C@]3(C)CC[C@@H]12` [Ambroxide], for which the “229E Inhibition rate” value was 53.4%.

For the compound `CC1(C)CCC[C@]2(C)[C@@H](C=O)C(C=O)=CC[C@@H]12` [Polygodial], the “229E Inhibition rate” value was found to be 16.5%.

With `C=C[C@](C)(O)CC[C@@H]1[C@@]2(C)CCCC(C)(C)[C@@H]2CC[C@@]1(C)O` [Sclareol], the “229E Inhibition rate” value is listed as 19.3%.

On to `CC1(C)Oc2cc3oc(=O)ccc3cc2C[C@@H]1O` [Decursinol], for which the “229E Inhibition rate” value was 0%.

With `COc1cc([C@H]2OC[C@H]3[C@@H]2CO[C@@H]3c2ccc(O[C@@H]3O[C@H](CO)[C@@H](O)[C@H](O)[C@H]3O)c(OC)c2)ccc1O[C@@H]1O[C@H](CO)[C@@H](O)[C@H](O)[C@H]1O` [Pinoresinol Diglucoside], the “229E Inhibition rate” value is recorded as 23.6%.
